Bioassay records from PubChem.
Sampled rows, rich in hits. Any-hit rate of the full collection: about 1.7%.
ALOX12 inh: blocks human arachidonate 12S-lipoxygenase. P18054. purified 12hLO, xylenol orange hydroperoxide absorbance. Potency, µM (series often up to 108 µM), for inactives: at the highest dose activity change, negative = inhibition, actives largely listed as inhibitors. actives 1.1% (n = 580,000); note: % is set by controls: 0 for no effect and ±100 for the full control effect
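Hydroperoxide product was detected by ferrous iron/xylenol orange as the 573 to 405 nm absorbance ratio. Arachidonic acid at 40 uM (final) was turned over for 30 min at room temperature by 150 nM human 12hLO, pH 7.0 Hepes buffer, after 15 min compound preincubation.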
GRP78 ERSR act: ER stress response induction in glioma; Potency, µM, for inactives: at the top dose activation, usual class: activators; actives 0.02% (n = 420,000); U87-MG GRP78 promoter luciferase reporter, 16 h; AID 602332; note: series mostly up to about 76 µM; % of control where 0% means no effect; nearly all actives have a fitted effect of over 35% in size
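Stably transfected U87-MG glioma cells carrying a GRP78-based luciferase sensor; 16 h compound incubation. Luminescence end-point read 10 min after Bright-Glo addition at room temperature.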
TrxR1 inh: rat TrxR1 inhibition. AID 588453. Potency, µM (top dose mostly 114 µM), without a hit: top-dose activity change, negative = inhibition, hits mostly inhibitors. recombinant rTrxR1, NADPH fluorescence consumption, selenite substrate. O89049. actives 1% (n = 390,000); note: % is set by controls: 0 for no effect and ±100 for the full control effect; nearly all actives have a fitted effect of over 65% in size
Target sequence (O89049 whole entry, looked up): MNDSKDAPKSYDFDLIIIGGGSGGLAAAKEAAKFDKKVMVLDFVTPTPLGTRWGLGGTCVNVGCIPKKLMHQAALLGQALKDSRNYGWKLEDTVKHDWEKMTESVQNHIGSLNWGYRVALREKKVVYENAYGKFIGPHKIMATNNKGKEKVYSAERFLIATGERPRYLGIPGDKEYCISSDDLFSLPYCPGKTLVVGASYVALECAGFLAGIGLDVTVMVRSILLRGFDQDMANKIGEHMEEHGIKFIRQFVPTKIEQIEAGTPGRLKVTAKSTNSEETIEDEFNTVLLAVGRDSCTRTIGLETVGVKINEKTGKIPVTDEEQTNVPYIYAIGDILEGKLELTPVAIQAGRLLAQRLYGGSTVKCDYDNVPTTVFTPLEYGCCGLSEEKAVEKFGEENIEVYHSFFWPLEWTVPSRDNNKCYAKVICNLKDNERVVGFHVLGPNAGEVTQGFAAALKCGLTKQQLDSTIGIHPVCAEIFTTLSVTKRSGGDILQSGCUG
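Rat TrxR1 (90 nM in the dispensed reagent) was pre-reduced with 400 uM NADPH for 5 min at room temperature, then incubated with compound for 15 min. After 400 uM selenite was added, NADPH fluorescence (Ex 340/Em 450 nm) was followed for 8 min.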
mIDH1 inhibitor: inhibitors of human mutant IDH1 R132H; O75874; IDH1-R132H enzyme, NADPH consumption, diaphorase/resazurin fluorescence; Potency, µM (titrated, usually from 76.6 µM), inactives show at the highest dose activity change, negative = inhibition, hits mostly inhibitors; actives 0.093% (n = 390,000); note: % is set by controls: 0 for no effect and ±100 for the full control effect; nearly all actives have a fitted effect of over 65% in size
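IDH1-R132H (0.5 ug/mL) preincubated 30 min with compound, then NADPH (0.016 mM) and alpha-KG (2 mM) added; 80 min at RT, pH 7.5. Remaining NADPH coupled via diaphorase/resazurin to fluorescence (540/590 nm); concentration-response curves normalized to no-enzyme control.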
Anesthetic bind: candidate novel general anesthetic via apoferritin binding; P02791; apoferritin/1-aminoanthracene competitive binding, fluorescence; Potency, µM (titrated, usually from 77.5 µM), without a hit: at the highest dose activity change, negative = displacement, hits mostly inhibitors; actives 0.074% (n = 350,000); AID 485281; note: % is set by controls: 0 for no effect and ±100 for the full control effect; nearly all actives have a fitted effect of over 20% in size
Target sequence (P02791 2-175 limits assumed): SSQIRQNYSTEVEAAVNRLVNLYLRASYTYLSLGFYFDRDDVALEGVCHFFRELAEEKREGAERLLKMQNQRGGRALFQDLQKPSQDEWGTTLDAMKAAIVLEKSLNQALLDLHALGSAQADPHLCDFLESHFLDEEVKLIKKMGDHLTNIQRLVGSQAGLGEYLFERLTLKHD
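Horse-spleen apoferritin (10 uM) was mixed with 50% saturated 1-aminoanthracene in PBS, exposed to compounds for 10 min at room temperature, and read for fluorescence (ex 380 nm, em 535 nm). Competitive displacement was fitted with a four-parameter Hill equation.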
TrxR1 substrate: rat thioredoxin reductase 1 substrate activity; Potency, µM (doses to about 114 µM), inactives show at the highest dose activity change, negative = substrate turnover; purified TrxR1 substrate turnover, NADPH consumption readout; O89049; actives 0.01% (n = 390,000); note: % is set by controls: 0 for no effect and ±100 for the full control effect; nearly all actives have a fitted effect of over 50% in size
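Rat TrxR1, dispensed at 90 nM, was prereduced with 400 uM NADPH (final) for 5 min at ~22 deg C, then incubated with compound 15 min before 400 uM selenite. A first-read NADPH fluorescence drop versus no-compound background flagged substrates.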
An asterisk follows results filed as active; i = inactive; ? = inconclusive; . = not tested or not shown; [ ] = remark or other dose. Calls come from the whole dose curve; as a rule, active = well fitted curve in the direction sought with a large enough effect; inconclusive = small, poorly fitted or top-dose-only effect, or another doubt; inactive = no such curve, though single readings can be large; an effect the other way counts as inactive or inconclusive. Potency is the fitted concentration of half-maximal effect.

SMILES | ALOX12 inh | GRP78 ERSR act | TrxR1 inh | mIDH1 inhibitor | Anesthetic bind | TrxR1 substrate
COCCOC1CN(C2CCN(C(=O)Cc3cccc(F)c3)CC2)C12CCCCC2 (centres undefined) | 27% | . | . | . | . | .
Cn1c(=NC(=O)CCl)sc2ccccc21 | -18% | -15% | 35µM* | 10% | -12% | -4%
CCOC(=O)c1ccc(NC(=O)Cn2ncc(Cl)c(Cl)c2=O)cc1 | 2% | -15% | ? | 0% | -4% | 4%
O=C(NCc1ccccc1)C1(CC2CC(c3ccccc3)=NO2)CCNCC1 (centres undefined) | ? | -3% | 22µM* | -12% | . | 4%
CCCOc1ccc(C2c3c(-c4ccccc4O)n[nH]c3C(=O)N2CCO)cc1 (centres undefined) | 7% | . | . | . | . | .
O=C(c1n[nH]c2ccccc12)N1CCCC(Cc2noc(-c3cnccn3)n2)C1 (centres undefined) | 9% | . | . | . | . | .
Cc1cccc(C(=O)NC(=S)NNC(=O)COc2c(C)cccc2C)c1 | 25µM* | 2% | ? | 7% | -11% | -12%
O=C(CCC(=O)c1ccc(F)cc1)OCc1ccc([N+](=O)[O-])cc1 | -1% | . | . | . | . | .
O=C(CC1CCN(C(=O)c2cccs2)C1)NCc1ccccc1 (centres undefined) | -2% | . | . | . | . | .
CN(Cc1nc2ccccc2c(=O)[nH]1)C(=O)Cc1csc(-c2ccccc2Cl)n1 | 53% | . | . | . | . | .
COc1nccc(N2CCC(CC(=O)NCc3cccc(C(F)(F)F)c3)CC2)n1 | 42% | . | . | . | . | .
COc1ccccc1N=Cc1nc(-c2ccccc2)oc1OC(C)=O | 6% | -4% | -35%[57.1 µM] | -6% | 4% | -8%[57.1 µM]
COc1cccc(/C=C(/C#N)C(=O)c2c(Cl)cccc2Cl)c1OC | 20µM* | . | . | . | . | .
CC(C)(C)NC(=O)c1nn2c(C(F)(F)F)cc(-c3ccccc3)nc2c1Br | -5% | -3% | 33%[2.29 µM] | 6% | -4% | -1%
CCS(=O)(=O)N[C@@H]1CN(C2CCOCC2)C[C@H]1CN(C)C | 101% | . | . | . | . | .
CCCOc1ccc(/C=C2/C(=O)ON=C2C)cc1OCC | ? | -2% | ? | -5% | -10% | -1%
O=C1c2ccccc2NC(c2ccc(-c3cccc([N+](=O)[O-])c3)o2)N1O (centres undefined) | ? | 0% | -29% | 4% | -10% | -8%
COc1cc(NC(=O)NCc2ccc(F)c(C)c2)cc(OC)c1OC | 4% | . | . | . | . | .
O=C1C2C3C=CC(C4CC34)C2C(=O)N1/N=C/c1ccc([N+](=O)[O-])o1 (centres undefined) | -4% | 14% | 14µM* | 1% | -20% | -4%[57.1 µM]
CCOC(=O)C1=C(Cc2ccc(F)cc2)C(=O)c2ccccc2C1=O | ? | ? | 6.3µM* | 19% | ? | -22%
COc1ccc(N2CCN(C(=O)c3ccc4c(c3)NC(=O)C(CSCc3ccccc3F)N4)CC2)cc1 (centres undefined) | 4.5µM* | -4% | . | 0% | . | .
NC(=O)c1ccsc1NS(=O)(=O)c1ccc([N+](=O)[O-])cc1 | 14µM* | . | . | . | . | .
COc1cccc(-c2ccccc2C=O)c1 | -1%[12.5 µM] | . | . | . | . | .
Cn1c(=O)[nH]c(=O)c2c1nc(N1CCN(Cc3c(F)cccc3Cl)CC1)n2Cc1ccccc1 | -26% | . | . | . | . | .
CCOc1ccc(-c2nc3ccc4ccccc4c3c3c2CCCC3)cc1 | 29% | . | . | . | . | .
SMILES | ALOX12 inh | GRP78 ERSR act | TrxR1 inh | mIDH1 inhibitor | Anesthetic bind | TrxR1 substrate
Cc1ccc(C(=O)C2=C(O)C(=O)N(Cc3ccco3)C2c2cccc(Br)c2)o1 (centres undefined) | ? | 1% | -6%[57.1 µM] | 1% | ? | 4%[57.1 µM]
Cc1nc(NC(=O)c2ccccc2)sc1-c1csc(Nc2ccc(C(=O)O)cc2)n1 | -7% | 1% | -12% | 1% | 0% | -7%
C/C(=C\C(=O)c1ccc(F)cc1)NCc1ccc2c(c1)OCO2 | 40µM* | -2% | 10%[57.1 µM] | 4% | ? | 5%[57.1 µM]
COc1ccc([C@H]2C[C@@H](O)[C@@H](O)[C@@H]2N2CCCCC2)cc1 | 9%[176 µM] | . | . | . | . | .
Cc1nc(NC(=O)c2ccccc2)sc1-c1csc(Nc2ccccc2Cl)n1 | 40µM* | . | . | . | . | .
O=C(c1ccccc1)c1cc(Cl)ccc1N1C(=O)C=CC1=O | 7.9µM* | -14% | 0.79µM* | -5% | -18% | 7%
O=c1ccc2ccc(O)c(O)c2o1 | ? | 41µM* | ? | . | . | 1%[57.1 µM]
Cc1ccc(N(Cc2cc(=O)[nH]c3ccccc23)C(=O)CCl)c(C)c1 | ? | -7% | 79µM* | -8% | -9% | 5%
CSc1ccc(/C=N/Nc2ccc(Cl)c(C(=O)O)c2)cc1 | ? | -14% | 8%[57.1 µM] | 6% | -11% | -4%
CC(=O)c1sc(NC(=O)CCNC(=O)c2ccco2)nc1-c1ccccc1 | i | 2% | -18% | 0% | -12% | -20%
CC(=O)Nc1ccccc1-c1c(C)nn2c1N(CCCc1ccccc1)CCC2 | 16µM* | . | . | . | . | .
CC(C)N1CCN(S(=O)(=O)c2ccc3ccccc3c2)CC1 | 0.79µM* | -4% | 28% | 6% | -5% | 5%
CC1=CC(=O)C(C(=O)/C=C/c2ccc(C)s2)C(=O)O1 (centres undefined) | 14µM* | . | . | . | . | .
O=C(CC12CC3CC(CC(C3)C1)C2)N/N=C/c1ccc([N+](=O)[O-])o1 | 9% | -5% | 40µM* | 10% | -7% | 2%
Cc1cccc(NC(=O)Oc2ccc(Cl)c3cccnc23)c1 | 40µM* | -1% | . | -3% | . | .
Cc1ccc(-n2nc(C(=O)N(C)c3ccccc3Cl)c3c4ccccc4n(C)c3c2=O)cc1 | -25% | . | 24% | . | -13% | -1%
O=C(O)CNS(=O)(=O)c1ccc2c3c(cccc13)C(=O)N2 | 15% | -7% | 21%[57.1 µM] | 6% | 483% | 38%[57.1 µM]
COc1ccc(-c2nc3oc4cc(OC)ccc4c(=O)c3c(=O)n2Cc2ccco2)cc1 | ? | -4% | ? | -2% | 3% | 6%
Cc1nc2ccccn2c1-c1ccnc(=S)[nH]1 | 16µM* | 0% | 3%[57.1 µM] | 6% | -8% | -10%[57.1 µM]
Cc1cn2nc(C(=O)N3CCC(NC(=O)Cc4ccccc4Cl)CC3)cc2c(=O)[nH]1 | 27% | . | . | . | . | .
